Screening results from PubChem BioAssay.
MCF10A rereplic = induces DNA re-replication in MCF 10a normal breast cells | actives 2.9% (n = 350,000) | MCF 10A DNA re-replication, Hoechst nuclear intensity, 48 h | Potency, µM (doses to about 46.1 µM), for the others: at the highest dose activity, positive = re-replication, actives largely listed as activators; note: potency is the fitted concentration of half-maximal effect; % of control where 0% means no effect; nearly all actives have a fitted effect of over 50% in size
Vif-A3G inh = blocks the Vif interaction with human APOBEC3G; Q9HC16; HeLa A3G-eYFP + Vif (tagged APOBEC3G with the HIV-1 protein that degrades it), YFP fluorescence, overnight; Potency, µM (top dose mostly 46.1 µM), inactives show top-dose activity, negative = active, actives largely listed as inhibitors; actives 0.076% (n = 410,000); AID 602310; note: potency is the fitted concentration of half-maximal effect; % is set by controls: 0 for no effect and ±100 for the full control effect; nearly all actives have a fitted effect of over 60% in size
Target sequence (Q9HC16 whole entry, looked up): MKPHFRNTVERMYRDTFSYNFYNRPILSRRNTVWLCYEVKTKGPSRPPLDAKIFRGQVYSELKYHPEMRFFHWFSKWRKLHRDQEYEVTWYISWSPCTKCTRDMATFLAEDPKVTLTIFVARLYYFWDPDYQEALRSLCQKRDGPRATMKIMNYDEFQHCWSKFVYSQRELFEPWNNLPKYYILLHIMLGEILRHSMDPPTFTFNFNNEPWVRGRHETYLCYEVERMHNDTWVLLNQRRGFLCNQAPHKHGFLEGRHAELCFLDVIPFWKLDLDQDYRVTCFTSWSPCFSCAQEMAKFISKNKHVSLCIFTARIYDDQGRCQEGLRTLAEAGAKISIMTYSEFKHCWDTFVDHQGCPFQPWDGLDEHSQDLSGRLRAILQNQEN
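HeLa cells stably expressing Vif and C-terminally eYFP-tagged A3G, seeded overnight at 37 deg C, then exposed to compound by pintool overnight at 37 deg C. Rise in yellow fluorescence (Ex 488/Em 500-530, Acumen) marks blocked Vif-driven A3G degradation.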
Giardia killer = kills Giardia lamblia | Giardia lamblia trophozoite viability | activity change, % at 7.66 µM, hits read low | actives 0.15% (n = 340,000); in the data active = activity change below about -80%; inconclusive = between about -30% and that limit;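 note: parasites exposed to compound for two days anaerobically before the ATP read; % is set by controls: 0 for no effect and ±100 for the full control effect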
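Luminescent ATP signal served as the viability read-out, measured 15-30 min after adding ATP detection reagent to trophozoites that had been incubated with compounds for 48 hrs at 37 deg C anaerobically at 100 cells/well.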
SW480 rerep = DNA re-replication induction in SW480 cells. SW480 DNA re-replication, Hoechst DNA content imaging, 48 h. Potency, µM (top dose mostly 46.1 µM), for inactives: top-dose re-replication activation, usual class: activators. actives 1.8% (n = 340,000). AID 624297; note: potency is the fitted concentration of half-maximal effect; % of control where 0% means no effect; nearly all actives have a fitted effect of over 55% in size
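Quantitative HTS format with DMSO vehicle controls; 48 hr drug incubation at 37 C, then 40 min Hoechst staining and scanning imager measurement at 405 nm excitation.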
Vif-APOBEC3F blk = inhibitors of Vif-A3F interaction. AID 602313. Potency, µM (top dose mostly 46.1 µM), for inactives: at the highest dose activity, negative = active. HeLa A3F-eYFP + Vif (tagged APOBEC3F with the HIV-1 protein that degrades it), YFP fluorescence increase. actives 0.2% (n = 390,000); note: potency is the fitted concentration of half-maximal effect; % of control where 0% means no effect; nearly all actives have a fitted effect of over 65% in size
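HeLa cells stably expressing Vif plus C-terminally eYFP-tagged A3F were seeded, incubated overnight at 37 deg C, dosed with compound, incubated overnight again at 37 deg C. Yellow fluorescence (Ex 488/Em 500-530) reported blocked Vif-mediated A3F-eYFP degradation.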
IL1B secr inh = inhibitors of inflammasome signaling (IL-1 beta secretion); actives 4.7% (n = 360,000); activity change, % at 57.5 µM; THP-1 LPS/ATP IL-1B secretion, AlphaLISA, 16 h; hits give low values; in the data active = activity change below about -50%; inconclusive = mostly about -30% to -49%; note: % is set by controls: 0 for no effect and ±100 for the full control effect
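Secreted IL-1B measured by AlphaLISA bead assay after 16 h compound exposure of THP-1 cells; compounds (final up to 57.5 uM) added 1 h before LPS (250 ng/mL) and ATP (1.25 mM) stimulation; lower signal means less secretion.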
Active calls of the source: *. In the library only some 6.9% were active in any assay of this set; here they are far more common. Unless noted, calls come from the whole dose curve; as a rule, active = well fitted curve in the direction sought with a large enough effect; inconclusive = small, poorly fitted or top-dose-only effect, or another doubt; inactive = no such curve, though single readings can be large; an effect the other way counts as inactive or inconclusive.

Results for Cc1ccc(C)c(OCC(=O)NC2CCCCCC2)c1 ?
MCF10A rereplic: inconclusive; Vif-A3G inh: -2.9%; Giardia killer: -7.5; SW480 rerep: 0.0%; Vif-APOBEC3F blk: -5.2%; IL1B secr inh: -65.5*

How did COc1ccc(OC)c(/C=N/Nc2nncn2/N=C/c2cc(OC)ccc2OC)c1 do in these assays?
MCF10A rereplic: 23.1µM*; Vif-A3G inh: inconclusive; Giardia killer: 3.9; SW480 rerep: inconclusive; Vif-APOBEC3F blk: 6.2%; IL1B secr inh: inconclusive

How did CN(CC(=O)Nc1ccccc1Br)C(=O)c1ccc(-c2ccc(Cl)cc2)o1 do in these assays?
MCF10A rereplic: inconclusive; Vif-A3G inh: -24.2%; Giardia killer: 0.8; SW480 rerep: inconclusive; Vif-APOBEC3F blk: -15.6%; IL1B secr inh: 8.1

How did O=C(COc1ccc(/C=N/NC(=O)c2cc3ccccc3o2)cc1Br)Nc1ccccc1 do in these assays?
MCF10A rereplic: inconclusive; Vif-A3G inh: -17.0%; Giardia killer: -22.1; SW480 rerep: inconclusive; Vif-APOBEC3F blk: -0.9%; IL1B secr inh: -116.9*

Results for COc1ccccc1-n1ncc2c(=O)[nH]c(SCC(=O)Nc3ccc(Cl)cc3)nc21 ?
Vif-A3G inh: -5.8%; Vif-APOBEC3F blk: 0.5%

What do the screens show for `CCOC(=O)CSc1c(-c2ccc(Cl)cc2)[nH]c2ccccc12`?
MCF10A rereplic: inconclusive; Vif-A3G inh: -9.9%; Giardia killer: 18.7; SW480 rerep: 21.7%; Vif-APOBEC3F blk: inconclusive; IL1B secr inh: 26.3

How did CCOCCCn1c(SCC(=O)Nc2ccc(F)cc2)nc2c(sc3ccccc32)c1=O do in these assays?
Vif-A3G inh: -0.6%; Vif-APOBEC3F blk: -4.0%

What do the screens show for `Clc1cccc[n+]1CCc1ccccc1`?
Vif-A3G inh: 1.1%

What do the screens show for `O=C(NNc1cc(Cl)cc(Cl)c1)c1sccc1Cl`?
Giardia killer: 15.7

How did Cc1cc(C(C)(C)C)nc2[nH]n(-c3ccccc3)c(=O)c12 do in these assays?
MCF10A rereplic: 9.0%; Vif-A3G inh: 0.3%; Giardia killer: 6.4; SW480 rerep: -9.0%; Vif-APOBEC3F blk: 4.4%; IL1B secr inh: 17.2

Results for COc1cccc(-c2c(C(=O)N/N=C/c3sccc3C)nnn2-c2nonc2N)c1 ?
MCF10A rereplic: inconclusive; Vif-A3G inh: -5.7%; Giardia killer: -9.7; SW480 rerep: -8.2%; Vif-APOBEC3F blk: -1.4%; IL1B secr inh: -54.5*

What do the screens show for `CC(=O)N/N=C/c1cc(C(C)(C)C)cc(/C=N/NC(C)=O)c1O`?
MCF10A rereplic: 14.6µM*; Vif-A3G inh: 12.6µM*; Giardia killer: 9.4; SW480 rerep: 3.26µM*; Vif-APOBEC3F blk: 22.4µM*; IL1B secr inh: 49.0

Results for Cc1[nH]c2ccc(C(=O)NCCc3ccccc3Cl)cc2c1C ?
Vif-A3G inh: -2.5%; Vif-APOBEC3F blk: -21.1%

Results for Cc1cc(C)c2c(N)c(C(=O)Nc3ccccc3Br)sc2n1 ?
MCF10A rereplic: 5.8µM*; Vif-A3G inh: -5.6%; Giardia killer: -5.4; SW480 rerep: 18.4µM*; Vif-APOBEC3F blk: -17.1%; IL1B secr inh: -2.8

Results for CCOC(=O)C1=C(C2=CCCCC2)c2ccc(OC)cc2N(S(=O)(=O)C(F)(F)F)C1C(=O)OCC (centres undefined) ?
MCF10A rereplic: 16.4µM*; Vif-A3G inh: -8.8%; Giardia killer: -15.2; SW480 rerep: 10.3µM*; Vif-APOBEC3F blk: 2.7%; IL1B secr inh: inconclusive

What do the screens show for `Cc1cc(/C=N/n2cnnc2)c(C)n1-c1ccc(OCc2ccccc2F)cc1`?
MCF10A rereplic: -4.7%; Vif-A3G inh: -5.8%; Giardia killer: -11.5; SW480 rerep: 5.7%; Vif-APOBEC3F blk: -2.0%; IL1B secr inh: -84.5*

Results for COc1ccc(-c2csc3ncnc(N4CCN(S(=O)(=O)c5cccc(Br)c5)CC4)c23)cc1 ?
MCF10A rereplic: 4.4%; Vif-A3G inh: -0.3%; Giardia killer: -10.8; SW480 rerep: 16.4%; Vif-APOBEC3F blk: 0.8%; IL1B secr inh: 3.3

How did Cn1c(CNC(=O)CSc2nc(-c3ccccc3F)nc3cc(=O)[nH]n23)nc2ccccc21 do in these assays?
Vif-A3G inh: -4.2%; Vif-APOBEC3F blk: 0.0%

Results for Cc1ccc(-n2nnnc2C(Cl)(Cl)c2nnnn2-c2ccc(C)cc2)cc1 ?
MCF10A rereplic: 15.9%; Vif-A3G inh: -12.5%; Giardia killer: -3.2; SW480 rerep: 1.9%; Vif-APOBEC3F blk: -16.6%; IL1B secr inh: -78.4*

Results for COc1cc(C2NCC(c3ccc(Cl)cc3Cl)c3c2[nH]c2ccccc32)cc(OC)c1OC (centres undefined) ?
MCF10A rereplic: 18.4µM*; Vif-A3G inh: -8.1%; Giardia killer: 10.0; SW480 rerep: inconclusive; Vif-APOBEC3F blk: -10.8%; IL1B secr inh: -66.1*

Results for Cc1cccc(C)c1NC(=O)/C(C#N)=C/c1ccc(-c2ccc(C(=O)O)cc2)o1 ?
MCF10A rereplic: 0.5%; Vif-A3G inh: -5.1%; Giardia killer: 8.5; SW480 rerep: 4.0%; Vif-APOBEC3F blk: 3.1%; IL1B secr inh: 4.7

How did COc1ccc(C(C(=O)NCc2ccccc2)N(C(=O)c2snc(C(N)=O)c2N)c2ccccc2OC)cc1OC (centres undefined) do in these assays?
MCF10A rereplic: -1.3%; Vif-A3G inh: -0.4%; Giardia killer: -1.9; SW480 rerep: 13.3%; Vif-APOBEC3F blk: 11.2%; IL1B secr inh: 0.0

How did CCOC(=O)c1c(C)c(-c2ccccc2)n(CC(=O)NCCc2cccc(C)c2)c1C do in these assays?
Vif-A3G inh: -0.5%; Vif-APOBEC3F blk: 1.0%

Results for Cc1nc([N+](=O)[O-])cn1CC(=O)c1ccc2c(c1)OCCO2 ?
Vif-A3G inh: -1.0%

Results for CCCCNC(=O)CCn1c(=O)c2ccccc2n(Cc2ccccc2C#N)c1=O ?
Vif-A3G inh: -0.4%; Vif-APOBEC3F blk: -2.2%

How did O=C(C=Cc1cccc(Cl)c1)c1ccccc1 do in these assays?
MCF10A rereplic: 18.4µM*; Vif-A3G inh: inconclusive; Giardia killer: -6.3; SW480 rerep: 14.6µM*; Vif-APOBEC3F blk: -2.8%; IL1B secr inh: inconclusive

How did CC(=O)c1ccc(NC(=O)COc2ccccc2-c2nc(-c3ccc(C)cc3)no2)cc1 do in these assays?
Vif-A3G inh: 2.2%; Vif-APOBEC3F blk: 1.4%

How did COc1ccc(CNC(=O)C(=O)NCC(c2cccnc2)N2CCN(c3ccccc3)CC2)cc1 (centres undefined) do in these assays?
Vif-A3G inh: 2.1%; Vif-APOBEC3F blk: 1.1%

What do the screens show for `Cc1ccccc1NS(=O)(=O)c1cc2c3c(c1)CC(=O)N3CCC2`?
MCF10A rereplic: -0.4%; Vif-A3G inh: -0.1%; Giardia killer: -3.9; SW480 rerep: -4.8%; Vif-APOBEC3F blk: -0.9%; IL1B secr inh: 1.1

Results for Cc1ccc2nc3c(cc(C(=O)NC4CCCC4)c(=N)n3C3CCCCC3)c(=O)n2c1 ?
MCF10A rereplic: inconclusive; Vif-A3G inh: -7.1%; Giardia killer: 6.1; SW480 rerep: inconclusive; Vif-APOBEC3F blk: -26.2%; IL1B secr inh: 30.3
